6 compounds from PubChem BioAssay (EPA / NIEHS) can be followed below.

Active and inactive are the calls of the source. The calls were made as follows: active = hit-call score of the fitted dose curve at least 0.9, where 1 is the maximum; inactive = score below 0.9.

Experiment [1] is described as follows: APR_HepG2_CellCycleArrest_24hr: Apredica 24-hour HepG2 Assay for Cell Cycle Arrest (AID 2282905).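 Also: cell cycle arrest scored as ratio of 2N to 4N nuclear DNA content.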 The following applies: imaging, actives raise or lower the signal. The gist of the method: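 Cell cycle arrest is scored from nuclear DNA content measured by high-content imaging of Hoechst 33342-stained HepG2 cells following 24-hour treatment at ten concentrations up to 200 uM, with DMSO as baseline.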

Experiment [2] can be described thus: APR_HepG2_NuclearSize_24hr: Apredica 24-hour HepG2 Assay for Nuclear Size (AID 2282907). Conditions: high-content imaging, actives raise or lower the signal. Put shortly:
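Compounds in DMSO (final 0.5%) were added to human HepG2 hepatoma cells at ten concentrations up to 200 uM for 24 hr. Fixed nuclei were stained with Hoechst 33342, and nuclear diameter was quantified from automated images.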

The nature of experiment [3]: APR_HepG2_CellLoss_24hr: Apredica 24-hour HepG2 Assay for Cell Loss (AID 2282908).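 As to AC50: fit in both directions so a hit may be cell loss or gain.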 The following applies: high-content imaging. The gist of the method: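 Cell number is quantified by fluorescence imaging of Hoechst 33342-stained nuclei following dosing at 0.39–200 uM in 0.5% DMSO. Curves are fitted in both directions from the DMSO baseline.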
Experiment [4] can be described thus: APR_HepG2_MicrotubuleCSK_24hr: Apredica 24-hour HepG2 Assay for Microtubule CSK Stabilty (AID 2282909). The following applies: HepG2 microtubule cytoskeleton imaging, actives raise or lower the signal. Put shortly: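 Steps: dose HepG2 for 24 h (0.39–200 uM, 0.5% DMSO); fix 30 min in 3.7% formaldehyde at room temperature; permeabilize; stain alpha-tubulin 60 min; image microtubule cytoskeleton at 20x. Signal change fitted in both directions relative to DMSO.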

The nature of experiment [5]: APR_HepG2_MitoticArrest_24hr: Apredica 24-hour HepG2 Assay for Mitotic Arrest (AID 2282910). The following applies: high-content imaging, actives raise or lower the signal. The gist of the method: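 Compounds are dosed onto HepG2 cells across ten concentrations up to 200 uM for 24 hr. Cells are then fixed in 3.7% formaldehyde, permeabilised, and labelled for phospho-histone H3 and nuclei; images are scored by cell cycle analysis and fitted bidirectionally relative to DMSO.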

Experiment [6] in a line: APR_HepG2_MitoMembPot_24hr: Apredica 24-hour HepG2 Assay for Mitochondrial Membrane Potential (AID 2282911). The following applies: imaging, actives raise or lower the signal. Put shortly:
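Human hepatoma HepG2 cultures received ten compound concentrations up to 200 uM for 24 hr. Membrane-potential dye signal, captured by automated fluorescence microscopy, was scored for gain or loss against DMSO controls.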

Experiment [7] is described as follows: APR_HepG2_MitoMass_24hr: Apredica 24-hour HepG2 Assay for Mitochondrial Mass (AID 2282912). Conditions: high-content imaging, actives raise or lower the signal. Put shortly:
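The liver line HepG2 was dosed in duplicate across a 0.39–200 uM series, with final DMSO held at 0.5% v/v, and harvested at 24 hr. High-content imaging measured mitochondrial dye staining.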

Experiment [8] is described as follows: APR_HepG2_p53Act_24hr: Apredica 24-hour HepG2 Assay for p53 Activation (AID 2282913).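 Also: p53 protein immunofluorescence averaged per cell in HepG2 with Hoechst nuclei.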 The following applies: high-content imaging, actives raise or lower the signal. Put shortly:
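Automated fluorescence imaging quantifies p53 immunostaining in HepG2 cells after a 24 hr exposure (0.39–200 uM, duplicate, 0.5% DMSO). Nuclei are located by Hoechst 33342 staining.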

A short description of experiment [9]: APR_HepG2_CellCycleArrest_72hr: Apredica 72-hour HepG2 Assay for Cell Cycle Arrest (AID 2282914). Conditions: high-content imaging, actives raise or lower the signal. The gist of the method:
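Cell cycle arrest in HepG2 was scored from nuclear DNA content after 72 hr compound treatment (0.39–200 uM). Activity, either gain or loss, was fitted against the DMSO baseline.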

The nature of experiment [10]: APR_HepG2_CellLoss_72hr: Apredica 72-hour HepG2 Assay for Cell Loss (AID 2282915). The following applies: high-content imaging. The gist of the method:
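Cell number comes from Hoechst 33342-labelled nuclei, imaged at 20x after 3.7% formaldehyde fixation. Dosing was 0.39–200 uM, ten concentrations in duplicate, 0.5% DMSO final, for 72 h. Bidirectional fit relative to DMSO baseline.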

A short description of experiment [11]: APR_HepG2_P-H2AX_72hr: Apredica 72-hour HepG2 Assay for H2AX Phosphorylation (AID 2282916).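 Also: phospho-histone H2A.x immunostain intensity per cell marking DNA damage.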 Conditions: imaging, actives raise or lower the signal. The gist of the method:
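Following 72 hr treatment with 0.39–200 uM compound, HepG2 cells were formaldehyde-fixed, permeabilized and stained for phospho-H2A.x; signal was measured by high-content imaging and fitted bidirectionally against DMSO controls.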

Experiment [12] can be described thus: APR_HepG2_MitoMembPot_72hr: Apredica 72-hour HepG2 Assay for Mitochondrial Membrane Potential (AID 2282917). Conditions: imaging, actives raise or lower the signal. Put shortly:
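Membrane potential read by MitoTracker Red CMXRos (250 nM, 30 min, pre-fixation) fluorescence imaging of HepG2 after 72 hr exposure. Ten concentrations, 0.39–200 uM, duplicate wells, 0.5% DMSO; fitted in both directions against DMSO baseline.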

A short description of experiment [13]: APR_HepG2_MitoticArrest_72hr: Apredica 72-hour HepG2 Assay for Mitotic Arrest (AID 2282918). Conditions: high-content imaging, actives raise or lower the signal. The gist of the method:
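Mitotic arrest in HepG2 is scored from phospho-histone H3 staining after 72 hr dosing across 0.39–200 uM, with DMSO at 0.5% v/v. Nuclei are identified by Hoechst 33342 and fluorescence intensity is quantified per cell.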

The nature of experiment [14]: APR_HepG2_MicrotubuleCSK_72hr: Apredica 72-hour HepG2 Assay for Microtubule CSK Stabilty (AID 2282919). Conditions: HepG2 microtubule cytoskeleton, high-content imaging, actives raise or lower the signal. The gist of the method:
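Read-out is tubulin fluorescence intensity from high-content imaging of HepG2 cells, with nuclei identified by Hoechst 33342. Treatment lasts 72 h at 0.39–200 uM, and curves are fitted bidirectionally against the DMSO negative control.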

The nature of experiment [15]: APR_HepG2_P-H2AX_24hr: Apredica 24-hour HepG2 Assay for H2AX Phosphorylation (AID 2282920). The following applies: high-content imaging, actives raise or lower the signal. Put shortly:
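Signal comes from a FITC-labeled secondary detecting phospho-histone H2A.x in fixed HepG2 cells, quantified by automated imaging at 20x. Dosing ran 24 hr across 0.39–200 uM with 0.5% v/v DMSO.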

Experiment [16] can be described thus: APR_HepG2_StressKinase_24hr: Apredica 24-hour HepG2 Assay for Stress Kinase (AID 2282922). Conditions: HepG2 stress kinase (phospho-c-Jun) imaging, actives raise or lower the signal. Put shortly:
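HepG2, 24 hr dosing, 0.39–200 uM in duplicate, 0.5% DMSO; formaldehyde fix (3.7%), 0.5% Triton X-100; anti-phospho-c-Jun + Cy3 secondary, Hoechst counterstain; ArrayScan imaging; bidirectional curve fit vs DMSO baseline.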

A short description of experiment [17]: APR_HepG2_p53Act_72hr: Apredica 72-hour HepG2 Assay for p53 Activation (AID 2282923).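 Also: average cellular p53 protein immunofluorescence intensity in HepG2 cells.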 The following applies: high-content imaging, actives raise or lower the signal. Put shortly:
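HepG2 monolayers receive test compounds in duplicate at ten concentrations (0.39 through 200 uM) for 72 hr. They are then formaldehyde-fixed, antibody-labelled for p53, Hoechst-stained and imaged, with activity fitted bidirectionally versus DMSO.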

Experiment [18] is described as follows: APR_HepG2_MitoMass_72hr: Apredica 72-hour HepG2 Assay for Mitochondrial Mass (AID 2282924).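 Also: MitoTracker Red CMXRos stain intensity per cell imaged as mitochondrial mass.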 The following applies: high-content imaging, actives raise or lower the signal. Put shortly:
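HepG2, 72 hr cmpd, 10 conc 0.39–200 uM in dup, DMSO 0.5% v/v. MitoTracker Red CMXRos 250 nM 30 min pre-fix; formaldehyde 3.7% fix 30 min RT. HCS imaging, gain/loss fit vs DMSO.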

Experiment [19] is described as follows: APR_HepG2_NuclearSize_72hr: Apredica 72-hour HepG2 Assay for Nuclear Size (AID 2282925). Conditions: high-content imaging, actives raise or lower the signal. The gist of the method:
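HepG2; cpd 0.39–200 uM, 10 conc, duplicate; 72 h; DMSO 0.5% v/v; fix 3.7% formaldehyde 30 min RT; Triton permeabilization; Hoechst 2 ug/mL; HCS imaging 20x; nuclear diameter; gain/loss fit vs DMSO.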

Experiment [20] is described as follows: APR_HepG2_StressKinase_72hr: Apredica 72-hour HepG2 Assay for Stress Kinase (AID 2282921). The following applies: HepG2 stress kinase (phospho-c-Jun) imaging, actives raise or lower the signal. The gist of the method:
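Fluorescence intensity of Cy3-tagged anti-phospho-c-Jun antibody, quantified per cell from Hoechst-defined nuclei across six images per well, served as the read-out following 72 h exposure (0.39–200 uM, 0.5% v/v DMSO).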

Broadly, the AC50 is the midpoint of the concentration-response curve, whichever way the signal moves.

`c1ccc2ccccc2c1`: the compound was classed as inactive in experiment [1], in experiment [2], in experiment [3], in experiment [4], in experiment [5] and in [6]. Also, the result in experiment [7], in [8], in experiment [11], in experiment [12], in experiment [14] and in experiment [15] was inactive. Also, the call in [16] and in experiment [19] was inactive. Also, the AC50 in [9] is 0.0357 µM (active); in experiment [10], 0.0736 µM (active); in experiment [13], 0.0415 µM (active); in experiment [17] it was 0.0391 µM (active); in [18] it was 0.0598 µM (active).
As for `O=c1c(-c2ccc(O)cc2)coc2cc(O)cc(O)c12`, the AC50 in experiment [1] was 43.1 µM (active); in experiment [3], 32.6 µM (active); in experiment [6], 78.9 µM (active); in [8], 70.7 µM (active); in experiment [9], 47.4 µM (active); in experiment [10], 42.9 µM (active). The AC50 in experiment [12] was 57 µM (active); in experiment [17] it was 72.9 µM (active). Also, the compound was classed as inactive in experiment [2], in [4], in [5], in [7], in experiment [11] and in experiment [13]. Moreover, the result in experiment [14], in experiment [15], in experiment [20], in experiment [16], in [18] and in experiment [19] was inactive.
As for `C[C@]12CC[C@@H]3c4ccc(O)cc4CC[C@H]3[C@@H]1CC[C@H]2O`, the compound was called inactive in [1], in experiment [7], in experiment [11], in experiment [12], in [13] and in experiment [14]. Further, the compound was classed as inactive in experiment [20], in experiment [16], in experiment [17], in experiment [18] and in experiment [19]. The AC50 was 105 µM (active) in experiment [2]; 68.1 µM (active) in [3]; 100 µM (active) in experiment [4]; 97.1 µM (active) in [5]; 16.8 µM (active) in experiment [6]; 54.6 µM (active) in experiment [8]. Besides, the AC50 was 173 µM (active) in experiment [9], 75.6 µM (active) in experiment [10] and 62.4 µM (active) in [15].
Turning to `CCCCCCCCN(C)CCCCCCCC`, the outcome in experiment [1], in experiment [2], in [3], in experiment [4], in experiment [5] and in experiment [6] was inactive. Besides, the compound was called inactive in experiment [7], in [8], in experiment [9], in experiment [10], in experiment [11] and in experiment [12]. Moreover, the compound was classed as inactive in [14], in experiment [15], in experiment [20], in experiment [16], in [17] and in [18]. In addition, the outcome in experiment [19] was inactive.
For `Cc1c2ccccc2c(C)c2c1ccc1ccccc12`, the AC50 in [1] is 44.6 µM (active); in experiment [2], 77.3 µM (active); in experiment [3], 56.1 µM (active); in experiment [4], 74.5 µM (active); in experiment [5], 49.3 µM (active); in experiment [6], 95.7 µM (active). In addition, the AC50 was 0.069 µM (active) in experiment [8]; 6.16 µM (active) in experiment [9]; 40.3 µM (active) in [10]; 21.5 µM (active) in experiment [11]; 35.8 µM (active) in [13]; 74 µM (active) in experiment [14]. The values for the AC50 in [15], in [17] and in experiment [19] were 19.8 µM (active), 0.355 µM (active) and 54.7 µM (active), respectively. Also, the compound was called inactive in experiment [7], in experiment [12], in experiment [16] and in [18].
With `CC[C@@H]1C[C@H](N(Cc2cc(C(F)(F)F)cc(C(F)(F)F)c2)C(C)=O)c2cc(C(F)(F)F)ccc2N1C(=O)OC(C)C`, the compound was called inactive in experiment [1], in experiment [2], in experiment [3], in experiment [4], in experiment [5] and in experiment [7]. Moreover, the call in [8], in experiment [9], in experiment [10], in experiment [11], in experiment [12] and in experiment [13] was inactive. Moreover, the compound was called inactive in experiment [14], in [15], in experiment [16], in experiment [17], in experiment [18] and in experiment [19]. The AC50 in [6] is 0.0358 µM (active).
